The campaign covered roughly 5,500 compounds. About 2,000 (36%) were called active. Inconclusive results (about 18%) are left out. No stated cut-off is given here; in the data, active means normalized growth mostly below about 0.91 (no sharp cut-off); inconclusive means no clear call, values can overlap the other calls; inactive means mostly above about 0.92. The list shows a part of the results.
Assay: chemical genetic growth profiling, strain panel (AID 1159580);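 further: tested at 20 µM; growth read once vehicle control cultures reached saturation at 30 °C; 1 = growth at the plate median or of vehicle wells; lower values mean less growth of the strain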
Conditions: growth OD
[1] = S. cerevisiae deletion strains, locus YCL061C, strain MRC1, active compounds read low
[2] = S. cerevisiae deletion strains, locus YHR030C, strain SLT2, active compounds read low

Measured: normalized growth

Cc1onc(NC(=O)NC(=O)c2c(F)cccc2Cl)c1Br
inactive: S. cerevisiae deletion strains, locus YAL013W, strain DEP1, active compounds read low 1 | S. cerevisiae deletion strains, locus YBR229C, strain ROT2, active compounds read low 0.996 | [1] 1.03 | S. cerevisiae deletion strains, locus YDL101C, strain DUN1, active compounds read low 1.04 | S. cerevisiae deletion strains, locus YDR150W, strain NUM1, active compounds read low 1.01 | S. cerevisiae deletion strains, locus YEL061C, strain CIN8, active compounds read low 0.973 | S. cerevisiae deletion strains, locus YGR078C, strain PAC10, active compounds read low 1.01 | [2] 0.96 | S. cerevisiae deletion strains, locus YHR087W, strain rtc3, active compounds read low 0.971 | S. cerevisiae deletion strains, locus YJR043C, strain POL32, active compounds read low 1.01 | S. cerevisiae deletion strains, locus YJR075W, strain HOC1, active compounds read low 1.01 | S. cerevisiae deletion strains, locus YLR039C, strain RIC1, active compounds read low 1 | S. cerevisiae deletion strains, locus YLR058C, strain SHM2 (second series), active compounds read low 1 | S. cerevisiae deletion strains, locus YLR085C, strain ARP6, active compounds read low 0.986 | S. cerevisiae deletion strains, locus YLR262C, strain YPT6, active compounds read low 0.988 | S. cerevisiae deletion strains, locus YML094W, strain GIM5, active compounds read low 0.973 | S. cerevisiae deletion strains, locus YMR219W, strain ESC1, active compounds read low 0.998 | S. cerevisiae deletion strains, locus YMR263W, strain SAP30, active compounds read low 1.01 | S. cerevisiae deletion strains, locus YNL153C, strain GIM3, active compounds read low 1.02 | S. cerevisiae deletion strains, locus YNL298W, strain CLA4 (second series), active compounds read low 1.01 | S. cerevisiae deletion strains, locus YNL322C, strain KRE1, active compounds read low 1 | S. cerevisiae deletion strains, locus YNR030W, strain Alg12, active compounds read low 0.981 | S. cerevisiae deletion strains, locus YOL006C, strain TOP1, active compounds read low 1 | S. cerevisiae deletion strains, locus YPL055C, strain LGE1, active compounds read low 0.964 | S. cerevisiae deletion strains, locus YPL241C, strain CIN2, active compounds read low 1 | S. cerevisiae deletion strains, locus YPR135W, strain CTF4, active compounds read low 0.977 | S. cerevisiae strains, strain wild type, active compounds read low 1

O=C(NC(=O)c1c(F)cccc1F)Nc1ccc(Cl)cc1
inactive: S. cerevisiae deletion strains, locus YAL021C, strain ccr4, active compounds read low 1.03 | S. cerevisiae deletion strains, locus YAL026C, strain drs2, active compounds read low 1.01 | S. cerevisiae deletion strains, locus YAL030W, strain snc1, active compounds read low 1.02 | S. cerevisiae deletion strains, locus YBL061C, strain skt5, active compounds read low 1.01 | S. cerevisiae deletion strains, locus YBR009C, strain hhf1, active compounds read low 1.02 | S. cerevisiae deletion strains, locus YBR023C, strain chs3, active compounds read low 1.02 | S. cerevisiae deletion strains, locus YBR171W, strain sec66, active compounds read low 1.03 | S. cerevisiae deletion strains, locus YBR231C, strain swc5, active compounds read low 1.04 | S. cerevisiae deletion strains, locus YBR279W, strain paf1, active compounds read low 1.01 | S. cerevisiae deletion strains, locus YCL011C, strain gbp2, active compounds read low 1 | S. cerevisiae deletion strains, locus YCL016C, strain dcc1, active compounds read low 1.02 | [1] 1.01 | S. cerevisiae deletion strains, locus YCL069W, strain vba3, active compounds read low 0.996 | S. cerevisiae deletion strains, locus YCR088W, strain abp1, active compounds read low 1 | S. cerevisiae deletion strains, locus YDL005C, strain med2, active compounds read low 1.05 | S. cerevisiae deletion strains, locus YDL040C, strain nat1, active compounds read low 1.03 | S. cerevisiae deletion strains, locus YDR001C, strain nth1, active compounds read low 1.02 | S. cerevisiae deletion strains, locus YDR069C, strain doa4, active compounds read low 1.03 | S. cerevisiae deletion strains, locus YDR137W, strain rgp1, active compounds read low 1.01 | S. cerevisiae deletion strains, locus YDR159W, strain sac3, active compounds read low 1.04 | S. cerevisiae deletion strains, locus YDR195W, strain ref2 1.11 | S. cerevisiae deletion strains, locus YDR297W, strain sur2, active compounds read low 1.03 | S. cerevisiae deletion strains, locus YDR334W, strain swr1, active compounds read low 1.01 | S. cerevisiae deletion strains, locus YDR335W, strain msn5, active compounds read low 1.03 | S. cerevisiae deletion strains, locus YDR392W, strain spt3, active compounds read low 0.955 | S. cerevisiae deletion strains, locus YEL003W, strain gim4, active compounds read low 1.03 | S. cerevisiae deletion strains, locus YEL037C, strain rad23, active compounds read low 1.01 | S. cerevisiae deletion strains, locus YEL061C, strain CIN8 (second series), active compounds read low 1.01 | S. cerevisiae deletion strains, locus YER015W, strain faa2, active compounds read low 1.02 | S. cerevisiae deletion strains, locus YER016W, strain bim1, active compounds read low 1.03 | S. cerevisiae deletion strains, locus YER111C, strain swi4, active compounds read low 1.01 | S. cerevisiae deletion strains, locus YER155C, strain BEM2 (second series), active compounds read low 1.02 | S. cerevisiae deletion strains, locus YFR010W, strain ubp6, active compounds read low 1.01 | S. cerevisiae deletion strains, locus YGL167C, strain pmr1, active compounds read low 1.02 | S. cerevisiae deletion strains, locus YGL173C, strain kem1, active compounds read low 1.01 | S. cerevisiae deletion strains, locus YGL227W, strain vid30, active compounds read low 1.03 | S. cerevisiae deletion strains, locus YGL240W, strain doc1, active compounds read low 1.02 | S. cerevisiae deletion strains, locus YGL253W, strain hxk2, active compounds read low 1.01 | S. cerevisiae deletion strains, locus YHR013C, strain ard1, active compounds read low 1.03 | S. cerevisiae deletion strains, locus YHR027C, strain rpn1, active compounds read low 1.02 | [2] 1.06 | S. cerevisiae deletion strains, locus YHR079C, strain IRE1, active compounds read low 1.04 | S. cerevisiae deletion strains, locus YHR142W, strain chs7, active compounds read low 1.01 | S. cerevisiae deletion strains, locus YJL092W, strain hpr5, active compounds read low 1.02 | S. cerevisiae deletion strains, locus YJL095W, strain BCK1 (second series), active compounds read low 1.01 | S. cerevisiae deletion strains, locus YJL095W, strain BCK1, active compounds read low 1.03 | S. cerevisiae deletion strains, locus YJL115W, strain asf1, active compounds read low 1.04 | S. cerevisiae deletion strains, locus YJL129C, strain trk1, active compounds read low 1.02 | S. cerevisiae deletion strains, locus YJL154C, strain vps35, active compounds read low 1.01 | S. cerevisiae deletion strains, locus YJL164C, strain tpk1, active compounds read low 1 | S. cerevisiae deletion strains, locus YJL166W, strain qcr8, active compounds read low 1.02 | S. cerevisiae deletion strains, locus YJL187C, strain SWE1, active compounds read low 1.03 | S. cerevisiae deletion strains, locus YJR066W, strain TOR1, active compounds read low 0.956 | S. cerevisiae deletion strains, locus YKL160W, strain elf1, active compounds read low 1 | S. cerevisiae deletion strains, locus YKR026C, strain gcn3, active compounds read low 1.01 | S. cerevisiae deletion strains, locus YKR091W, strain srl3, active compounds read low 1.01 | S. cerevisiae deletion strains, locus YLL001W, strain dnm1, active compounds read low 0.996 | S. cerevisiae deletion strains, locus YLL026W, active compounds read low 1.02 | S. cerevisiae deletion strains, locus YLL041C, strain sdh2, active compounds read low 1.01 | S. cerevisiae deletion strains, locus YLR027C, strain aat2, active compounds read low 1.02 | S. cerevisiae deletion strains, locus YLR113W, strain HOG1, active compounds read low 1.04 | S. cerevisiae deletion strains, locus YLR221C, strain rsa3, active compounds read low 0.994 | S. cerevisiae deletion strains, locus YLR258W, strain gsy2, active compounds read low 1.02 | S. cerevisiae deletion strains, locus YLR262C, strain YPT6 (second series), active compounds read low 0.974 | S. cerevisiae deletion strains, locus YLR320W, strain mms22, active compounds read low 0.988 | S. cerevisiae deletion strains, locus YLR342W, strain FKS1, active compounds read low 1.02 | S. cerevisiae deletion strains, locus YLR357W, strain rsc2, active compounds read low 1.06 | S. cerevisiae deletion strains, locus YLR370C, strain arc18, active compounds read low 1.02 | S. cerevisiae deletion strains, locus YLR384C, strain iki3, active compounds read low 1.03 | S. cerevisiae deletion strains, locus YML120C, strain ndi1, active compounds read low 1 | S. cerevisiae deletion strains, locus YMR058W, strain fet3, active compounds read low 1.02 | S. cerevisiae deletion strains, locus YMR125W, strain sto1, active compounds read low 1.01 | S. cerevisiae deletion strains, locus YMR129W, active compounds read low 1.02 | S. cerevisiae deletion strains, locus YMR205C, strain PFK2, active compounds read low 1.04 | S. cerevisiae deletion strains, locus YMR231W, strain pep5, active compounds read low 1.03 | S. cerevisiae deletion strains, locus YNL071W, strain lat1, active compounds read low 1 | S. cerevisiae deletion strains, locus YNL183C, strain NPR1, active compounds read low 0.954 | S. cerevisiae deletion strains, locus YNL209W, strain ssb2, active compounds read low 1.02 | S. cerevisiae deletion strains, locus YNL248C, strain rpa49, active compounds read low 1 | S. cerevisiae deletion strains, locus YNL322C, strain KRE1 (second series), active compounds read low 1.02 | S. cerevisiae deletion strains, locus YNR049C, strain mso1, active compounds read low 1.02 | S. cerevisiae deletion strains, locus YOR001W, strain rrp6, active compounds read low 1.01 | S. cerevisiae deletion strains, locus YOR070C, strain gyp1, active compounds read low 1.02 | S. cerevisiae deletion strains, locus YOR080W, strain dia2, active compounds read low 1.03 | S. cerevisiae deletion strains, locus YOR083W, strain WHI5, active compounds read low 0.968 | S. cerevisiae deletion strains, locus YOR106W, strain vam3, active compounds read low 1.01 | S. cerevisiae deletion strains, locus YOR231W, strain MKK1, active compounds read low 1.03 | S. cerevisiae deletion strains, locus YOR265W, strain rbl2, active compounds read low 1.02 | S. cerevisiae deletion strains, locus YOR270C, strain vph1, active compounds read low 0.932 | S. cerevisiae deletion strains, locus YOR290C, strain snf2, active compounds read low 1.01 | S. cerevisiae deletion strains, locus YPL051W, strain arl3, active compounds read low 1.01 | S. cerevisiae deletion strains, locus YPL078C, strain atp4, active compounds read low 1 | S. cerevisiae deletion strains, locus YPL106C, strain sse1, active compounds read low 1.02 | S. cerevisiae deletion strains, locus YPL240C, strain hsp82, active compounds read low 1.04 | S. cerevisiae deletion strains, locus YPL256C, strain CLN2, active compounds read low 1.12
